High-throughput results deposited in PubChem by National Center for Advancing Translational Sciences (NCATS).
ELG1 DNA repair = blocks ELG1-dependent DNA repair in HEK293T cells; Potency, µM (series often up to 46.1 µM), for inactives: at the top dose activity change, negative = inhibition, usual class: inhibitors; hit rate 2.3% among 330,000; HEK293T ELG1-luciferase reporter, luminescence, 16 h; DNA damage induced by 5-fluorouridine; AID 504467; note: % is set by controls: 0 for no effect and ±100 for the full control effect; nearly all actives have a fitted effect of over 55% in size
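Luminescence from the luciferase reporter, measured 30 min after ONE-Glo reagent at room temperature, was the read-out. Beforehand, 2,000 cells per well were exposed for 16 hr at 37 °C to 5-fluorouridine together with compound or vehicle.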
A549 tox = counter-screen for Nrf2 inhibitors: cytotoxicity in A549 cells. A549 ARE-Fluc cells, CellTiter-Fluor viability, 18-24 h. Potency, µM (doses to about 46 µM), inactives show top-dose activity change, negative = cytotoxicity, usual class: inhibitors. hit rate 0.16% among 390,000; note: % is set by controls: 0 for no effect and ±100 for the full control effect
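A549 ARE_Fluc cells in 5% FBS OPTI-MEM were exposed to compounds in concentration-response for 18-24 h at 37 deg C. Viability was read by CellTiter-Fluor fluorescence (Ex 405/Em 525) after 30 min, before the luciferase read.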
IDH1 R132H inh = blocks human mutant IDH1 R132H enzyme | hit rate 0.093% among 390,000 | AID 602179 | IDH1-R132H enzyme, NADPH consumption, diaphorase/resazurin fluorescence | Potency, µM (titrated, usually from 76.6 µM), for the others: at the top dose activity change, negative = inhibition, hits mostly inhibitors; note: % is set by controls: 0 for no effect and ±100 for the full control effect; nearly all actives have a fitted effect of over 65% in size
Target sequence (O75874 whole entry R132H, stated change not applied): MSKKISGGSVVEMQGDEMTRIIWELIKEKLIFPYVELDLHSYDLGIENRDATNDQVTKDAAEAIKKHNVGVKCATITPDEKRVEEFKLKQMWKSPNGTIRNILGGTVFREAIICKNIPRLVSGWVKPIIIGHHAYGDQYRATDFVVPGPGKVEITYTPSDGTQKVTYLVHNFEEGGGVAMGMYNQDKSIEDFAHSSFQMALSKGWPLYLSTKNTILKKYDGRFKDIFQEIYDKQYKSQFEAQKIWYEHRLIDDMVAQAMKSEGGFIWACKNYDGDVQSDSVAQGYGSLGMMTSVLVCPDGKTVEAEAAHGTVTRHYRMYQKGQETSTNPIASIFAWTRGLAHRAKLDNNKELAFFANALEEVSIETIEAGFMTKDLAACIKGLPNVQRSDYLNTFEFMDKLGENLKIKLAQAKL
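IDH1-R132H (0.5 ug/mL) preincubated 30 min with compound, then NADPH (0.016 mM) and alpha-KG (2 mM) added; 80 min at RT, pH 7.5. Remaining NADPH coupled via diaphorase/resazurin to fluorescence (540/590 nm); concentration-response curves normalized to no-enzyme control.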
Nrf2 ARE act = activators of Nrf2 (ARE) signaling. AREc32 ARE-luciferase reporter (MCF7-derived line), luminescence, 24 h. Potency, µM (doses to about 46.1 µM), without a hit: at the top dose activation, usual class: activators. hit rate 0.31% among 410,000. AID 624171; note: % of control where 0% means no effect; nearly all actives have a fitted effect of over 65% in size
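Each well held 1000 AREc32 cells, which were incubated with compound for 24 hr at 37 deg C after overnight attachment, and ARE reporter activity was quantified by firefly luciferase luminescence.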
Nrf2 block = Nrf2 pathway inhibition; A549 ARE-Fluc reporter, luciferase luminescence, 18-24 h; Potency, µM (highest dose often 46 µM), without a hit: at the top dose activity change, negative = inhibition, usual class: inhibitors; hit rate 2.1% among 360,000; AID 504444; note: % is set by controls: 0 for no effect and ±100 for the full control effect; nearly all actives have a fitted effect of over 60% in size
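In this cell-based qHTS, ARE-driven firefly luciferase in A549 cells reports Nrf2 activity; the luminescent signal after BugLite lysis is the measured value, with a prior CellTiter-Fluor read for cell health.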
Numbers without * were called inactive; ? = inconclusive; . = no result shown; [ ] = dose if it differs, or a comment. Sampled rows, rich in hits. Any-hit rate of the full collection: about 3.8%. Calls come from the whole dose curve; as a rule, active = well fitted curve in the direction sought with a large enough effect; inconclusive = small, poorly fitted or top-dose-only effect, or another doubt; inactive = no such curve, though single readings can be large; an effect the other way counts as inactive or inconclusive. Potency is the fitted concentration of half-maximal effect.

SMILES	ELG1 DNA repair	A549 tox	IDH1 R132H inh	Nrf2 ARE act	Nrf2 block
CCN(C(=O)c1cc2c(=O)n3cccc(C)c3nc2n1CCCOC)C1CCCCC1	23.1µM*	-6.5%	-6.6%	-0.2%	?
CN1CCN(c2ncnc3c2ncn3[C@H]2CN(Cc3ccc(C(=O)O)cc3)C[C@@H](CO)O2)CC1	.	.	.	-0.1%	.
CCCc1nc2oc3ccccc3c(=O)c2c(=O)n1-c1ccc(C)cc1	?	-0.2%	6.2%	11.2µM*	?
COc1ccc(-n2c(-c3ccc(Br)cc3)c[n+]3c2CCCCC3)cc1	5.17µM*	-2.2%	9.9%	2.5%	?
N#Cc1nc(Nc2ccccc2)nc(NC2CCCCC2)n1	.	-11.0%	.	.	?
COc1ccc(Oc2nc(-c3ccccn3)ncc2OC)cc1	-28.2%	-13.7%	4.5%	-1.2%	-21.8%
COc1cc(C(=O)Nc2ccc3oc(-c4ccccc4)nc3c2)cc(OC)c1OC	.	?	7.3%	-2.5%	20.6µM*
CC(=O)c1ccc(Nc2nc3ccccc3nc2NS(=O)(=O)c2cccs2)cc1	11.6µM*	1.3%	-11.2%	0.0%	-0.4%
CC1CCCCCCC1OC(=O)c1ccccc1C(=O)O (stereo not given)	.	1.2%	-0.3%	-0.3%	2.3%
O=S(=O)(Cc1cc(Sc2ccc(Cl)cc2)nc(-c2ccccc2)n1)c1ccccc1	-0.9%	?	-4.7%	-0.4%	.
CCn1cc(C(=O)NCCc2ccc(OC)c(OC)c2)c(=O)c2cc(S(=O)(=O)N3CCc4ccccc4C3)ccc21	.	-10.6%	-4.9%	0.7%	?
Cc1c(C(C)C)c(=O)n(-c2ccc(S(=O)(=O)NC(C)C)cc2)n1C	-10.4%	-16.9%	2.9%	0.0%	18.4µM*
COc1ccc(CN(Cc2cc3cc4c(cc3[nH]c2=O)OCO4)C(=O)NC2CCCCC2)cc1	16.4µM*	-13.8%	-9.5%	-0.4%	-37.0%
Nc1ccc(Sc2cnn(-c3ccccc3)c(=O)c2Cl)cc1	22.3%	-6.5%	8.7%	15.8µM*	3.7%
COCCn1c(C)cc(C(=O)COC(=O)c2ccc(Cl)c(S(N)(=O)=O)c2)c1C	?	0.2%	6.3%	-1.5%	?
Cn1nc(-c2ccc(OCC(=O)Nc3cccnc3)cc2)c2ccccc2c1=O	?	1.3%	4.2%	3.0%	?
CC(=O)c1ccc(N2CCN(C(=O)C3CCN(C(=O)Nc4ccccc4)CC3)CC2)cc1	-8.7%	-3.4%	4.6%	3.8%	-20.9%
CCOC(=O)c1cccc(-n2c(-c3ccc(OC)cc3)nc3nc4ccccc4nc32)c1	10.3µM*	.	.	.	.
COc1ccc(OC)c(NC(=O)C(C)Oc2ccc(Br)cc2)c1 (stereo not given)	-12.7%	4.1%	11.1%	0.2%	-5.9%
COc1ccc(NC(=O)Cn2nnc(-c3ccccc3NC(=O)c3cccs3)n2)cc1	-27.6%	-14.2%	-4.7%	-0.7%	18.4µM*
O=C(NNC(=S)NC1CCCCC1)c1sc2ccccc2c1Cl	-18.4%	-0.3%	-2.1%	0.3%[9.22 µM]	?
CCN(CC)c1nn2c(=O)c(C(=O)NCCc3ccc(C)cc3)cnc2s1	.	1.2%	7.6%	0.6%	-18.0%
COc1cccc(/C=N/Nc2nc3ccccc3n3cnnc23)c1O	8.2µM*	0.9%	4.3%	-0.7%	?
CC1CCN(c2c(NCC3CCC(C(=O)N4CCc5ccccc5C4)CC3)c(=O)c2=O)CC1 (stereo not given)	9.2µM*	-2.8%	-2.9%	-0.5%	?
CCCOc1ccc(C(=O)Nc2cccnc2)cc1	?	-4.9%	12.0%	4.2%	26.4%
SMILES	ELG1 DNA repair	A549 tox	IDH1 R132H inh	Nrf2 ARE act	Nrf2 block
COc1ccc(N2CCN(S(=O)(=O)c3cc(-c4cc(C)no4)ccc3C(C)C)CC2)cc1	7.3µM*	-2.8%	1.8%	0.3%	?
Nc1c(C(=O)Nc2nc3ccccc3s2)sc2nc(-c3cccs3)ccc12	?	?	-7.2%	?	20.6µM*
COCCCNc1c2c3c(cccc3[nH]c1=O)C(=O)c1ccccc1-2	11.6µM*	13.7%	-9.6%	-2.8%	?
O=C(O)c1cc(-c2ccco2)nc2ccccc12	15.3%	-5.7%	12.0%	5.5%	18.0%
Cn1c(C(=O)NCCc2ccccc2)cc2sc(Cl)cc21	.	10.0%	20.4%	-0.3%	14.6%
CCOc1ccc(C(=O)Nc2cc(C)on2)cc1	?	0.0%	-0.1%	-0.1%	.
Cc1ccc2c(c1)C(c1ccccc1)N(C(=O)c1ccccc1)CC(=O)N2 (stereo not given)	-9.0%	-5.3%	9.5%	-0.3%	-7.6%
COc1ccccc1Nc1nc2ccccc2[nH]1	?	-0.5%	0.7%	7.7%	.
CC(=O)c1c(C)[nH]c(C(=O)COC(=O)c2c(-c3ccccc3)noc2C)c1C	20.6µM*	-1.1%	-5.4%	-0.5%	?
O=C(Oc1c(CN2CCOCC2)cc(Cl)c2cccnc12)c1ccc(F)cc1	?	.	11.5%	2.2%	23.1µM*
CC(CNC(=O)CCc1cn(Cc2ccccc2Cl)c2ccccc12)c1ccccc1 (stereo not given)	.	-16.4%	-11.6%	0.8%	?
CO[C@@]12[C@H](COC(N)=O)C3=C(C(=O)C(C)=C(N)C3=O)N1C[C@@H]1N[C@@H]12	0.0%	-10.5%	-8.9%	-0.1%	?
O=C(COC(=O)c1c2c(nc3ccccc13)CCN(Cc1ccccc1)C2)Nc1c(F)cccc1F	5.8µM*	?	4.0%	0.8%	?
